ATG4B inh = ATG4B protease inhibitors, primary screen, biochemical, fluorescence, uHTS; AID 504462, 2011; Cysteine protease ATG4B (Homo sapiens), Q9Y4P1; ATG4B cleavage of LC3-PLA2, NBD-HPC fluorescence, 1 h; 0.51% of 340,000 active; inhibition, % at 8.33 µM; in the data active = inhibition above about 40%
Target sequence (Q9Y4P1 whole entry, looked up): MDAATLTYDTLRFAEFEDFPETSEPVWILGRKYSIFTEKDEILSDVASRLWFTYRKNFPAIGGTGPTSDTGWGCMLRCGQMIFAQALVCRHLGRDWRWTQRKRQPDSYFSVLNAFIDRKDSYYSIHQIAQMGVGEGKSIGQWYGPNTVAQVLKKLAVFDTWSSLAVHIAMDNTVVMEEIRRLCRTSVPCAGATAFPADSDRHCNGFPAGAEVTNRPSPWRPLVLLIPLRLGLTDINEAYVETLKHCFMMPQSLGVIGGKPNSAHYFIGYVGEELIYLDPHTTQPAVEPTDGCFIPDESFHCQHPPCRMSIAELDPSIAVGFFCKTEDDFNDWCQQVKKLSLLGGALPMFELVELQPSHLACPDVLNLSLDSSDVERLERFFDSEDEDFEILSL
tim23-1 inh = growth inhibitors of tim23-1 mutant yeast, primary screen, luminescence, uHTS. S. cerevisiae tim23-1 growth, BacTiter-Glo luminescence, 24 h. inhibition, % at 20 µM. 1.3% of 330,000 active;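 active = growth inhibition of the mutant yeast at or above 50%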;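 also: temperature-sensitive mutant grown at 25 °C; plate controls were DMSO-treated mutant yeast for no effect and medium wells lacking yeast for full effect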
PfHsp90 set2 = growth inhibition of PfHsp90-expressing yeast, primary screen, antimalarial PfHsp90 inhibitor project, S. cerevisiae, BacTiter-Glo luminescence, single point, set 2. BacTiter-Glo ATP, 48 h; yeast lacking PDR1 and PDR3 efflux regulators. inhibition, % at 9.4 µM. 0.32% of 310,000 active;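 active = every replicate shows inhibition above about 80%, whatever the replicate mean, limit read from the data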;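 also: 0% = DMSO neutral controls and 100% = 20 µM radicicol positive controls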
tim10-1 inh = growth inhibitors of tim10-1 mutant yeast, primary screen, luminescence, uHTS. AID 463190, 2010. inhibition, % at 20 µM. S. cerevisiae tim10-1 ts strain growth, BacTiter-Glo, 24 h. 2.2% of 330,000 active;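 active = inhibition of at least 40%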;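 also: mutant grown at 25 °C; 0% = DMSO wells with yeast and 100% = wells holding no yeast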
SKKanGAS inh = S. pyogenes SKKanGAS growth inhibitors in kanamycin, primary screen, streptokinase expression inhibitor project, SKKanGAS strain, BacTiter-Glo luminescence. 1.3% of 300,000 active. AID 1662, 2009. inhibition, % at 7.5 µM. 6 h;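 active = mean replicate score, as percent of positive control median, at least 50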;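 also: strain carries kanamycin resistance gene driven by streptokinase promoter and grows in 40 µg/ml kanamycin; loss of luminescence reflects streptokinase promoter inhibition or plain growth inhibition; 0% = median of DMSO wells and 100% = positive control at its reference dose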
TIM10 inh = growth inhibitors of isogenic TIM10 control yeast, primary screen, counter-screen for tim10-1 yeast inhibitor project, luminescence, uHTS; S. cerevisiae TIM10 strain growth, BacTiter-Glo luminescence, 24 h; inhibition, % at 10 µM; 1.4% of 330,000 active; AID 463195, 2010;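 active = inhibition of 40% or more at the single tested concentration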;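 also: wild-type TIM10 isogenic control strain grown at permissive 25 °C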
ATG4B confirm = ATG4B protease inhibitors, retest, confirmation, biochemical, fluorescence, single concentration | shares compounds with ATG4B inh | ATG4B protease fluorescent substrate cleavage assay | inhibition, % at 8.33 µM | 92% of 320 active; in the data active = inhibition above about 39%
PLA2 ctr = PLA2 enzyme inhibition, counter-screen for ATG4B inhibitor project, biochemical, single concentration, uHTS hits. shares compounds with ATG4B inh. purified PLA2, NBD-C6-HPC fluorescence, 45 min. inhibition, % at 8.33 µM. 66% of 1,600 active. AID 588402, 2011; in the data active = inhibition above about 50%
The depositor's hits bear a star; x = not tested or not shown. Hits are enriched below; roughly 4.7% of the tested compounds scored in any of these assays.

SMILES	ATG4B inh	tim23-1 inh	PfHsp90 set2	tim10-1 inh	SKKanGAS inh	TIM10 inh	PLA2 ctr	others
CC1CCC(C(C)C)C(OC(=O)C[n+]2cc(-c3ccc(Cl)cc3)n3c2CCCCC3)C1 (stereo not given)	25	4	0	3	22	6	x
Cc1ccc(-c2nnc(Nc3ccc(CC(N)=O)cc3)c3ccccc23)cc1	97*	16	14	-4	9	5	97*
c1cncc(-c2noc(CC3CCCCC3)n2)c1	-6	10	4	11	9	31	x
C=CCCC(=O)Nc1nc(C)c(-c2csc(Nc3cc(Cl)ccc3OC)n2)s1	1	17	15	30	23	9	x
CCCOc1ccc(C(CC(=O)O)NC(=O)c2sc3ccccc3c2Cl)cc1 (stereo not given)	9	10	-13	-2	43	12	x
Cc1c(Cl)cccc1NC(=O)COC(=O)c1c2c(nc3ccccc13)CCN(Cc1ccccc1)C2	74*	17	1	30	31	28	85*
CCC(=O)n1nc(NCc2ccccc2OC)nc1NCc1ccccc1OC	41*	5	-41	1	23	-3	37
COc1ccc(S(=O)(=O)N(C)CC(=O)Nc2ccc(C(N)=O)cc2)cc1OC	-2	5	-7	6	-10	-1	x
Cc1ccccc1C(=O)Nc1sc(C)c(C)c1C(=O)c1ccccc1	41*	-10	-26	14	20	-9	61*

Screening data from PubChem.
